Compound activity (PubChem)
PLK1 PBD block – inhibitors of human PLK1 polo-box domain binding; P53350; Potency, µM, for inactives: max response, negative = inhibition, most hits filed as inhibitors; Plk1 PBD binding of FITC phosphopeptide, fluorescence polarization; 360,000 tested, 2.8% active; further: series mostly up to about 57 µM; on the % scale 0 is the no-effect control and ±100 the full control effect; nearly all actives have a fitted effect of over 65% in size
G9a inh – blocks human histone lysine methyltransferase G9a; Q96KQ7; G9a H3K9 monomethylation, AlphaScreen, 2 h; Potency, µM (highest dose often 102 µM), inactives show at the top dose activity, negative = inhibition, actives largely listed as inhibitors; 350,000 tested, 8.8% active; AID 504332; further: on the % scale 0 is the no-effect control and ±100 the full control effect; nearly all actives have a fitted effect of over 75% in size
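Chemiluminescent proximity detection of H3K9 monomethylation, read after 10 min bead incubation in the dark. Reaction: 20 nM G9a, 500 nM biotin-H3K9 peptide, 20 uM SAM cofactor, 2 h, room temperature, following 15 min enzyme-compound preincubation.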
Sfp inh – blocks B. subtilis Sfp PPTase activity; Potency, µM, for inactives: largest response in the series, negative = inhibition, most hits filed as inhibitors; 310,000 tested, 3.5% active; Biochemical Sfp PPTase activity, qHTS;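 further: the enzyme is Sfp with the accession as filed and its product quenches rhodamine fluorescence; 0% = enzyme reaction without inhibitor and -100% = no enzyme wells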
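Compounds were incubated with enzyme (final 15 nM) for 15 min at room temperature before substrate addition started the reaction. Fluorescence at 525 nm excitation, 598 nm emission was recorded immediately and after 30 minutes.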
HP1b binding inh – inhibitors of HP1-beta chromodomain binding to methylated histone tails; P83916; AlphaScreen HP1-beta / biotin-H3K9me3 peptide binding; Potency, µM (titrated, usually from 114 µM), inactives show at the highest dose activity change, negative = inhibition, hits mostly inhibitors; 390,000 tested, 0.56% active; AID 540317; further: nearly all actives have a fitted effect of over 70% in size
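Compound inhibition of the preformed complex between 50 nM HP1-beta and 50 nM biotinylated H3K9me3 peptide was read by AlphaScreen. Buffer was PBS pH 7.4 with 0.01% Tween-20. Incubations ran 30 min at room temperature, with 10 ug/mL donor/acceptor beads.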
BAZ2B block – inhibitors of human BAZ2B bromodomain. Q9UIF8. AID 504333. Potency, µM (doses to about 114 µM), for inactives: at the highest dose activity change, negative = inhibition, actives largely listed as inhibitors. 360,000 tested, 4.4% active. AlphaScreen BAZ2B-H3K14Ac peptide displacement; further: on the % scale 0 is the no-effect control and ±100 the full control effect; nearly all actives have a fitted effect of over 60% in size
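Complex of BAZ2B and biotin-H3K14Ac (50 nM apiece) forms over 30 min at RT, then faces library compounds up to 110 uM for another 30 min; AlphaScreen beads added, 20 min dark incubation, luminescence read.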
JMJD2A Tudor inh – blocks the human JMJD2A Tudor domain; Potency, µM (top dose mostly 114 µM), without a hit: at the highest dose activity change, negative = inhibition, hits mostly inhibitors; 390,000 tested, 4.4% active; AlphaScreen JMJD2A-Tudor / H3K4me3 peptide binding; further: on the % scale 0 is the no-effect control and ±100 the full control effect; nearly all actives have a fitted effect of over 50% in size
Target sequence (O75164 whole entry, looked up, the tested form may be a part): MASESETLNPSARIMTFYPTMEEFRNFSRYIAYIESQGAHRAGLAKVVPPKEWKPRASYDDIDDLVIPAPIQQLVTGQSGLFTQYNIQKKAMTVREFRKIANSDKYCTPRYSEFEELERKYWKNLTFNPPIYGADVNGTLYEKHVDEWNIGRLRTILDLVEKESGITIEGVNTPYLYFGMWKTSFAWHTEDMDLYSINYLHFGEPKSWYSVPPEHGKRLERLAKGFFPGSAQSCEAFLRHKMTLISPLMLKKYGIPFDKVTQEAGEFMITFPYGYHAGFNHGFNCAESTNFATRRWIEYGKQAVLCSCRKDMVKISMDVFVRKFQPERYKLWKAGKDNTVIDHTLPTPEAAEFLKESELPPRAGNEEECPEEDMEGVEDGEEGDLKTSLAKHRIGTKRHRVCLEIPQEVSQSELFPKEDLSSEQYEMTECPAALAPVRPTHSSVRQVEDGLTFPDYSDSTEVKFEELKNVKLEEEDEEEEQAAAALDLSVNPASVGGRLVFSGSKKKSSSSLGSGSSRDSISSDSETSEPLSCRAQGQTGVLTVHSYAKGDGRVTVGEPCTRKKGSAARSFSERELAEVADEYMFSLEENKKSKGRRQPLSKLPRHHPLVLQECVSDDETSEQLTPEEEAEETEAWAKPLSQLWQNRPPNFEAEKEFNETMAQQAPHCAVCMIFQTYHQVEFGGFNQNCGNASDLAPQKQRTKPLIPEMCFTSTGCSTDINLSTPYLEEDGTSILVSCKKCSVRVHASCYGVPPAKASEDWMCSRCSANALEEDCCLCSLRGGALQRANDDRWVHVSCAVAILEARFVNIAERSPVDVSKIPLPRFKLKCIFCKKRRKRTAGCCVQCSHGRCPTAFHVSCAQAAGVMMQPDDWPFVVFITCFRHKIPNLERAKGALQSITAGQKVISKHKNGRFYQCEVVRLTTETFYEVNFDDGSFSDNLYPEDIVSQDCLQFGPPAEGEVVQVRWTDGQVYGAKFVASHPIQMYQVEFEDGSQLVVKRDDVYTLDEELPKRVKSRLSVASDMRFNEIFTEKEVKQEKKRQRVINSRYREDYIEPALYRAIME
Active calls of the source: *; ? = inconclusive; . = not tested or not shown; ! = not confirmed by another sample; [ ] = another dose, or the depositor's remark. Compounds with a hit are over-represented: about 12% of the library has one in this group of screens. The call rests on the fitted dose curve; in most records, active means well fitted curve in the direction sought with a large enough effect; inconclusive means small, poorly fitted or top-dose-only effect, or another doubt; inactive means no such curve, though single readings can be large; an effect the other way counts as inactive or inconclusive. Potency means the concentration at half of the fitted maximal effect.

SMILES | PLK1 PBD block | G9a inh | Sfp inh | HP1b binding inh | BAZ2B block | JMJD2A Tudor inh
CCn1cc(CN2CCCC(CNC(=O)COc3ccccc3OC)C2)c(C)n1 (centres undefined) | -11.0% | . | 10.9% | 52.3% | 21.7% | -11.6%
COC(=O)c1cc(S(=O)(=O)N2CCCCCC2)c[nH]1 | 4.3% | 4.7% | 13.8% | 29.5% | -0.7% | -10.3%
COc1cccc(CNC(=O)CCCN2C(=O)CCn3nc(-c4cccn4C)cc32)c1 | . | -28.5%[59 µM] | . | 4.7%[57 µM] | -35.3% | -28.1%
COc1cccc(-c2cnc(NCc3cc(Cl)ccc3O)n2C)c1 | -5.3% | 8.91µM* | ? | ? | 39.8µM* | 4.47µM*
O=C1C(Cl)=C(NCCCN2CCOCC2)C(=O)c2ccccc21 | -18.5% | . | . | -19.6%[57 µM] | . | ?
Cc1ccccc1CNC(=O)C1CCCN(c2nnc(C)c3c(C)n(-c4ccccc4)nc23)C1 (centres undefined) | -16.0% | 56.2µM* | -8.1% | 14.4% | ? | ?
CC1(C)C(=O)N(CCN2CCC(C(=O)c3ccc(F)cc3)CC2)c2ccccc21 | 1.6% | 20µM*! | . | 57.5% | 2.0% | -11.5%
Cn1cccc1Cc1nnc(SCC(=O)N2CCOCC2)n1CCc1ccccc1 | -11.8% | 44.7µM* | -4.5% | 37.0% | -31.2% | -26.8%
CCN(CCn1cccn1)C(=O)CC1C(=O)NCCN1Cc1ccc(F)c(F)c1 (centres undefined) | 6.3% | ? | 8.6% | 37.2% | -5.8% | 8.0%
O=C(NCc1ccccc1Cl)c1ccc2c(c1)N(Cc1ccccc1)CCS2 | . | -16.6%[59 µM] | . | 66.2% | -0.6% | -11.3%
COc1ccc(-n2nc3c(N4CCC(C(=O)NCCc5ccco5)CC4)nnc(C)c3c2C)cc1 | 26.7µM* | -17.3% | -3.6% | 23.5% | -8.4% | 50.1µM*
CNC(=S)N1CCN(c2ccc([N+](=O)[O-])cc2)CC1 | -17.3% | 8.0% | 14.5% | -2.9% | -35.0% | -21.5%
CSc1ncc(C(=O)NCc2cccc(C)c2)c(-c2ccccc2)n1 | . | 4.0%[59 µM] | . | 12.5% | -0.8% | -17.5%
CCCN1C(=O)/C(=C\c2ccncc2)SC1=Nc1ccccc1 | 1.6% | ? | 1.1% | -27.5% | ? | ?
COc1ccc(NC(=S)NNC(=S)Nc2cccc(C(F)(F)F)c2)cc1 | ? | 22.4µM* | 20µM* | ? | ? | ?
COc1ccc(C(=O)N2CCC[C@@]3(CCN(c4ccccc4)C3)C2)cc1 | . | -8.7%[12.7 µM] | -11.6% | . | . | .
CCc1ccc(S(=O)(=O)NCc2nc3cccnc3n2Cc2cccc(OC)c2)cc1 | . | 12.0%[59 µM] | . | 15.2%[57 µM] | -6.8% | -25.2%
CN(Cc1nc2ccccc2c(=O)[nH]1)C(=O)c1cc(-c2ccc(Br)cc2)nc2ccccc12 | 0.5% | . | . | 24.2% | . | -3.8%
CCc1ccc(OCCCC(=O)Nc2ccc(S(=O)(=O)Nc3cc(C)nc(C)n3)cc2)cc1 | -5.5% | ? | 15.8% | 19.5% | -12.7% | ?
COC(=O)c1cn[nH]c1NC(=S)Nc1ccc(Cl)c(Cl)c1 | -4.3% | 5.2%[59 µM] | 56.2µM* | 5.2% | 4.7% | -2.2%
C[C@@H]1O[C@H](O[C@@H]2[C@@H](Oc3cc(O)c4c(c3)O[C@H](c3ccc(O)cc3)CC4=O)O[C@@H](CO)[C@@H](O)[C@H]2O)[C@@H](O)[C@H](O)[C@@H]1O | . | 31.4%[21.5 µM] | 21.2% | . | . | .
COc1ccc(-c2csc(/C(C#N)=C\c3ccc(O)c([N+](=O)[O-])c3)n2)cc1OC | 26.7µM* | . | -9.5% | ? | 11.2µM* | 12.6µM*
O=c1c2sc3ccccc3c2n(Cc2cccc(F)c2)c(=O)n1CCc1ccccc1 | . | -1.9%[59 µM] | . | 47.6% | 5.2% | 6.6%
CCC(=O)Nc1ccc2nc(SCc3ccc(C)cc3)sc2c1 | . | 5.2%[59 µM] | . | 43.8% | 0.4% | 0.0%
CCN(Cc1ccccc1)C(=O)c1c(-c2ccccc2Cl)noc1C | 2.8% | ? | 8.4% | 41.7% | 9.3% | 4.8%
SMILES | PLK1 PBD block | G9a inh | Sfp inh | HP1b binding inh | BAZ2B block | JMJD2A Tudor inh
CCN(CC)CCN1C(=O)c2ccccc2NC1c1ccc(OC)c(COc2ccc(NC(C)=O)cc2)c1 (centres undefined) | . | . | . | 21.2%[57 µM] | . | -25.4%[57.1 µM]
CC(C)Nc1cccc(S(=O)(=O)N2CCCN(S(=O)(=O)c3ccc4c(c3)OCCO4)CC2)c1 | . | . | . | . | . | -30.5%
Cc1nn(Cc2ccc(F)cc2)c2sc(C(=O)Nc3ccc(N4CCOCC4)cc3N3CCOCC3)cc12 | -3.7% | 11.2µM* | 5.0% | ? | 39.8µM* | ?
CCC1=NN2C(=N)/C(=C\c3ccc(OCc4cc(=O)n5nc(CC)sc5n4)c(OC)c3)C(=O)N=C2S1 | ? | ? | 9.4% | -36.4% | 79.4µM* | ?
CCCC1O[C@@H]2CC3C4CCC5=CC(=O)C=C[C@]5(C)C4C(OC(C)=O)C[C@]3(C)[C@]2(C(=O)COC(C)=O)O1 (some centres undefined) | 18.9µM* | 7.7%[59 µM] | -3.3% | -17.2% | -6.5% | 17.8µM*
CCN1CCN(CC(=O)c2cc(Cl)ccc2Cl)CC1 | 5.3% | 14.1µM* | -12.0% | 24.1% | -23.9% | -18.5%
O=C(CCCOc1ccc(Cl)cc1Cl)N/N=C/c1ccc(Cl)cc1 | 15µM* | 27.8%[59 µM] | -1.1% | ? | -26.1% | ?
O=C(Nc1nc2ccccc2s1)c1cnccn1 | -5.1% | 3.55µM* | -25.3% | 26.3% | 6.8% | -33.0%
COc1ccc([C@H]2[C@H](C(=O)OC(C)(C)C)N3N=Cc4ccccc4C3C23C(=O)c2ccccc2C3=O)cc1OC (some centres undefined) | ? | ? | -10.0% | -21.6% | 17.8µM* | ?
Cc1cc(C)cc(N(CC(=O)N2CCCCCC2)S(C)(=O)=O)c1 | -16.0% | 7.3% | 8.3% | 56.0% | 1.4% | -1.4%
CCC(=O)N1CCc2cc(Br)cc(S(=O)(=O)N3CCCC(C(=O)N(C)c4ccc(Br)cc4)C3)c21 (centres undefined) | . | 7.2%[59 µM] | . | 22.1% | 10.4% | -27.6%
C=CCn1c(-c2cccc(OC)c2)n[nH]c1=S | -3.2% | 7.08µM* | 0.5% | 3.4% | 6.5% | 11.2µM*
O=C(O)[C@H]1C[C@@H](CP(=O)(O)O)CCN1 | . | -8.4%[12.7 µM] | -0.4% | 8.9% | . | -6.2%
O=C/C(=C\Nc1ccccn1)c1nc2ccccc2o1 | -9.4% | 0.8%[59 µM] | -20.0% | 9.0% | 79.4µM* | 39.8µM*
Cc1cccc(-c2nc(C#N)c(N3CCC(C)CC3)o2)c1 | -6.4% | -1.9% | 10.8% | 52.9% | 11.1% | 0.8%
COC(=O)C1=CN(c2ccc(Oc3ccccc3)cc2)C(N)=C(C#N)C1c1ccccc1 (centres undefined) | 3.9% | . | . | . | . | .
Cc1ccc(C(=O)N/C(=C\c2ccc(-c3ccccc3[N+](=O)[O-])o2)C(=O)NCCCN(C)C)cc1 | ? | 50.1µM* | -11.0% | -13.5% | ? | ?
COc1ccc(N=C2SC(CC(=O)Nc3ccc(OC)cc3OC)C(=O)N2C)cc1 (centres undefined) | -2.0% | -28.0%[12.7 µM] | -4.8% | 18.1% | 2.4% | -14.9%
COn1c(=O)c(-c2ccccc2)[n+]([O-])c2ccccc21 | -7.3% | 10.9% | 7.6% | -17.6% | 0.5% | -21.7%
NC(=O)CSc1nnc(Cc2ccc3c(c2)OCO3)n1C1CCCCC1 | 26.7µM* | 8.3% | 13.3% | -15.9% | 10.9% | ?
c1cncc(-c2nc(NCc3ccc4c(c3)OCO4)c3ccccc3n2)c1 | 3.8% | 4.9%[59 µM] | 44.7µM* | 48.9% | -24.1% | -14.0%
O=C1c2nccnc2C(=O)N1c1ccc(C(F)(F)F)cc1 | -6.1% | 50.1µM* | 8.9% | 25.4% | -38.6% | -13.6%
Fc1ccc(CSc2nnc(-c3cccnc3)n2Cc2ccco2)cc1 | -16.1% | 50.1µM* | 39.8µM* | 9.3% | 4.4% | -18.0%
O=[N+]([O-])c1cc(S(=O)(=O)N2CCCC2)ccc1O | -13.4% | 12.9%[59 µM] | 2.2% | 13.6% | 5.7% | -14.1%
